Reference: PubChem BioAssay AID1445 (SRMLSC, 2008)
In all, about 220,000 compounds went through this assay and about 910 (0.41%) were called active.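 Rule for the calls: active = primary inhibition above the hit cutoff, then over 50% inhibition at one or more dose response concentrations (cut at about 23% in these data, passing the limit was not always enough); inconclusive = conflicting primary data, or primary hits not chosen for dose response; inactive = low primary inhibition, or under 50% at every dose.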 Only a selection was taken, and actives are over-represented in it overall. Entries with a potency or affinity are not part of this list.

Target: Aminopeptidase N (Plasmodium falciparum (isolate 3D7)) (UniProt O96935)
Sequence (O96935 whole entry, looked up): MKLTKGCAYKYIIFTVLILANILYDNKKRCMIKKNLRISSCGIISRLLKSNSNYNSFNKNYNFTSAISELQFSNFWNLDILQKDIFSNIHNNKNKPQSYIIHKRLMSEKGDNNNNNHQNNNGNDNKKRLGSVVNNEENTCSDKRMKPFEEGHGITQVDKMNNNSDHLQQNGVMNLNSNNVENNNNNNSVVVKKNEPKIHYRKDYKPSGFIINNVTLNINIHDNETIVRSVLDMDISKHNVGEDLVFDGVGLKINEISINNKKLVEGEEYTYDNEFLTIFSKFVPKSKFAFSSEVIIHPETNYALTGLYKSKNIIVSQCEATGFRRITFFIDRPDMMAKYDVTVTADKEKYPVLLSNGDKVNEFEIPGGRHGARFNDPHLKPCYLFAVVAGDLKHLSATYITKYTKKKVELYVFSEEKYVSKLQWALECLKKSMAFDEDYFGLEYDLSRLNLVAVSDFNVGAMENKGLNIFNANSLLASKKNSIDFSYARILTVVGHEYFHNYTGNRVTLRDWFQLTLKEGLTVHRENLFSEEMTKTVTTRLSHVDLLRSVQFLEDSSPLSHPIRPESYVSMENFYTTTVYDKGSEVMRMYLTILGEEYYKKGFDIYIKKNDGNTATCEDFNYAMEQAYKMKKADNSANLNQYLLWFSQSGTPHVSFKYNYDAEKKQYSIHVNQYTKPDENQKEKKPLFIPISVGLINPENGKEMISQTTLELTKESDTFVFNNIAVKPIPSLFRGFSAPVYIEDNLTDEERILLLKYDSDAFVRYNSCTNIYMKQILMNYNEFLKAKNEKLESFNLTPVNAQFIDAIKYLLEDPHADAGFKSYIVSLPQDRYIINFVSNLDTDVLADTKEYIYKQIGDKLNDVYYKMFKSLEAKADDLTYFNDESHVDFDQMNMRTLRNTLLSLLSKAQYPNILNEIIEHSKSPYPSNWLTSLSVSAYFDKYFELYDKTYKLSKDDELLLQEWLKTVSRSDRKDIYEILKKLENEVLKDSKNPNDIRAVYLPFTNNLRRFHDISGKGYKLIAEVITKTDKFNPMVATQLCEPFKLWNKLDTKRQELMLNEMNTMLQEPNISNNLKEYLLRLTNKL
Experiment: P. falciparum M1AAP inhibitors, biochemical, fluorogenic H-Leu-NHMec substrate, 1536-well (AID 1445);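 note: plate controls were DMSO full reaction for no effect and no enzyme background for full effect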
Conditions: recombinant M1AAP, H-Leu-NHMec fluorogenic kinetic assay; at 30 µM, active compounds read high unless noted

inhibition, inactive:
CCCn1cc(S(=O)(=O)CC(=O)Nc2ccc(OC)cc2OC)c2ccccc21 -0.94%, CC/C(=C\C1CCCCC1)C(NP(=O)(c1ccccc1)c1ccccc1)c1ccccc1 (configuration not stated) 5.64%, CC(Sc1nc(N)cc(=O)[nH]1)C(=O)Nc1cccc(Cl)c1 (configuration not stated) 14.1%, O=c1c2ccccc2nc2n1CC/C2=C\c1ccccc1[N+](=O)[O-] 1.69%, CC1CCN(CC(=O)Nc2cccc([N+](=O)[O-])c2)CC1 -0.43%, CCc1nnc(NC(=O)CN2CCN(C(=O)c3ccccc3)CC2)s1 5.2%, O=C(CCc1ccc(S(=O)(=O)N2CCOCC2)cc1)Nc1ccc(N2CCOCC2)cc1 3.54%, Cc1ccc2nc(-c3ccc(N)cc3)sc2c1 3.99%, O=C(CCCCCN1C(=O)c2ccccc2C1=O)NCc1ccco1 19.7%, CC(=O)N(C(C)=O)N1C(=O)/C(=C/c2ccc(Cl)cc2)SC1=S 29.5%, O=C(NN1C(=O)/C(=C\c2ccc(O)c([N+](=O)[O-])c2)SC1=S)c1ccccc1Cl 19.8%, COc1ccc(C(=O)O/N=C(\N)Cc2ccc([N+](=O)[O-])cc2)c(OC)c1 5.06%, Cn1c(=O)c2cc(S(=O)(=O)Nc3cc(C(=O)O)cc(C(=O)O)c3)ccc2n(C)c1=O 2.45%, O=C(CC1(c2ccc(Cl)cc2)C2CC3CC(C2)CC1C3)NCCO (configuration not stated) 3.19%, Cc1cc(C)n2nc(C(=O)NCc3ccco3)cc2n1 8.12%, CC(C)(C)n1nnnc1C(c1cccs1)N1CCN(Cc2ccc3c(c2)OCO3)CC1 (configuration not stated) 3.23%, Cc1ccc(-c2nnn(CC(=O)N(Cc3ccco3)C(C(=O)NC3CCCC3)c3cccs3)n2)o1 (configuration not stated) 0.46%, COc1ccc(N)cc1C#N 2.91%, CCOC(=O)c1cc(-c2cccc([N+](=O)[O-])c2)on1 7.98%, COc1ccc(C(=O)Nc2cc(=O)n(C)c(=O)n2C)cc1 4.18%, CC(/C=N/Nc1nc(N2CCCCC2)nc(N2CCCCC2)n1)=C\c1ccccc1 5.4%, CCOC(=O)c1ccc(NC(=O)CNS(=O)(=O)c2ccccc2)cc1 2.05%, NS(=O)(=O)c1ccc(CCNC(=O)CSc2ccc(Cl)cc2)cc1 9.38%, CCn1c(CC(=O)Nc2cccc(Cl)c2Cl)nnc1SCCOc1ccc(OC)cc1 13.4%, O=C(Nc1nc2c(Br)cc(Br)cc2c(=O)s1)c1ccco1 3.61%, CCC(=O)Oc1oc(-c2ccccc2)nc1C=Nc1ccc(C)cc1 1.55%, O=C(NCc1ccccc1)c1nc2ccccc2s1 1.19%, O=C(O)CCCC(=O)Nc1cc([N+](=O)[O-])ccc1O 7.33%, Cc1ccc(NC(=O)c2cc([N+](=O)[O-])ccc2N2CCCC2)cc1 9.65%, Oc1ccc(Cl)cc1C=Nc1ccccc1Br 1.39%, CCc1cc(=O)oc2cc(C)c(CN3CCCC3)c(O)c12 13.6%, CC1(C)CC(=O)c2sc(NS(=O)(=O)c3ccc(F)cc3)nc2C1 5.81%, CCn1cnc2c1c(=O)n(CC(=O)Nc1cc(C)on1)c(=O)n2Cc1ccccc1 -3%, CC(NC(=O)c1cc(-c2ccc3c(c2)OCO3)nc2ccccc12)C(C)(C)C (configuration not stated) 3.57%, COc1ccccc1N1CCN(S(=O)(=O)CC23CCC(CC2=O)C3(C)C)CC1 (configuration not stated) -1.74%, O=[N+]([O-])c1cccc(NC2=NCCC2)c1 3.59%, CSc1cc(-c2ccc(Cl)cc2)[nH]c(=O)c1C#N 0.84%, O=C(NN1C(=O)/C(=C/c2cccs2)SC1=S)c1ccccc1 7.49%, O=C(Nc1ccc(Cl)cc1)c1ccc(-n2cccn2)c([N+](=O)[O-])c1 0.77%, CCOc1[nH]n(-c2ccccc2)c(=O)c1C=Nc1ccccc1 7.67%, CC1CCC(C(C)C)C(OC(=O)COC(=O)c2cc(O)ccc2N)C1 (configuration not stated) 6%, O=S(=O)(Nc1nccs1)c1ccc(Cl)cc1 -5.71%, O=C(CCCN1C(=O)/C(=C\c2ccco2)SC1=S)Nc1ccc2ccccc2c1 11.9%, Cc1nn(-c2ccccc2)c(Cl)c1/C=C1\SC(=S)N(C)C1=O -0.16%, CCOCCCNCc1cccc(OCc2ccc(F)cc2)c1 -0.98%, Cc1c(C)c2cc(Cl)c(O)c(CN(C)C)c2oc1=O 14.8%, CCOC(=O)NC(=O)/C(C=Nc1ccc(Cl)cc1)=C(\C)O 10.5%, Cn1cc(-c2nnnn2-c2ccc(Cl)cc2)c(=O)c2ccccc21 -1.66%, Cc1cc2cc(C#N)c(NCCNC(=S)NCCCN3CCOCC3)nc2cc1C 11%, O=C(Nc1cc(S(=O)(=O)Nc2ccc(Cl)cc2)ccc1O)c1ccc(S(=O)(=O)N2CCCCCC2)cc1 0.01%, O=C1NC(=O)/C(=C/c2ccccc2OCc2ccccc2)S1 19.3%, Cc1ccc(NC(=O)CN2C(=O)c3ccccc3C2=O)nc1 1.04%, Cc1cccc(S(=O)(=O)c2c(N)n(Cc3ccco3)c3nc4ccccc4nc23)c1 20.6%, FC(F)C(F)(F)C1=CC(c2cccs2)=NCCN1 6.95%, COc1ccc(-c2cc(=O)c3c(O)c(OC)c(O)cc3o2)cc1 17%, Cc1cccc(S(=O)(=O)Nc2nc3ccccc3nc2NCc2ccco2)c1 14.8%, Cc1ccc(-n2c(N)c(C(=O)N3CCOCC3)sc2=S)cc1 -1.83%, O=C(O)COc1ccccc1/C=N/NC(=O)CSc1nnc(SCc2ccccc2)s1 14.1%, COc1ccc(/C=N/NC(=O)c2[nH]c3ccc(Br)cc3c2-c2ccccc2)cc1 2.81%, Cc1ccc(NC(NC(=O)c2ccccc2[N+](=O)[O-])C(Cl)(Cl)Cl)cc1 (configuration not stated) 7.36%, O=C(Nc1ccc(Cl)c(Cl)c1)C1CC(=O)N(c2ccc(Br)cc2)C1 (configuration not stated) -1.64%, O=C1c2oc3ccc(F)cc3c(=O)c2C(c2cccc(O)c2)N1CCCN1CCOCC1 (configuration not stated) -3%, CCCS(=O)(=O)N1CCN(C(=O)c2ccco2)CC1 12.4%, COCCNC(=O)c1cc2cc(Br)cc(Br)c2oc1=O 2.6%, COc1ccc(NC(=O)Nc2ccc(OCC(=O)N3CCOCC3)cc2)cc1OC 0.44%, CCCOc1ccc(Cc2nc(N)nc(N)n2)cc1 -6.23%, CCN(CC)Cc1c(O)ccc2c(-c3ccccc3)cc(=O)oc12 8.74%, CCc1ccc2nc(N=C(N)N)nc(C)c2c1 5.85%, C=CCn1c(CCNC(=O)c2ccccc2F)nnc1SCC(=O)Nc1nc(C)cs1 -1.07%, COc1ccc(OC)c(C2=NOC(C(=O)Nc3cccnc3)C2)c1 (configuration not stated) 7.85%, COC(=O)c1ccccc1NC(=O)Cn1cnc2ccc(S(=O)(=O)N3CCC(C)CC3)cc2c1=O 20.3%, O=C(O)c1ccc(NS(=O)(=O)c2cc(Cl)ccc2Cl)cc1 5.33%, Cc1nc(-c2cccc(NS(=O)(=O)c3ccccc3)c2)cs1 12.7%, Cc1cc2c(=O)oc(-c3ccccc3Br)nc2s1 -4.08%, COc1ccccc1-c1nn2c(C(F)(F)F)nnc2s1 4.63%, Cc1cc(NS(=O)(=O)c2ccccc2)c([N+](=O)[O-])cc1C 14%, Cc1c(Cc2ccccc2)c(=O)oc2cc(OC(=O)c3ccccc3)ccc12 1.43%, O=C(NCCCn1ccnc1)/C(=C\c1cccs1)NC(=O)c1ccco1 2.24%, COC(=O)c1noc(C)c1-c1ccnn1C(=O)c1ccc(C)cc1 5.18%, CCCCn1c(SCC(=O)Nc2cc(C)on2)nc2ccsc2c1=O 0.46%, CCn1c(SCC(=O)Nc2ccccc2C)nc2nc3c(cc2c1=O)COC(C)(C)C3 13.2%, CCN(CC)CC(=O)Nc1cccc2c1C(=O)c1ccccc1C2=O 5.73%, CCCn1c2ccccc2c2nnc(SCC(=O)Nc3cc(C)on3)nc21 10.3%, COC(=O)c1c(NC(NC(=O)c2ccccc2)(C(F)(F)F)C(F)(F)F)sc2c1CCN(C)C2 2.95%, CCOP(=O)(OCC)c1nc(-c2cccc3ccccc23)oc1N1CCCCC1 15.6%, CN(C)CCCNC(=O)c1ccc(Cl)c(S(=O)(=O)N(C)c2ccccc2)c1 7.27%, O=c1c(Cc2ccc(Cl)cc2)c(O)ccn1Cc1ccccc1 1.46%, CCOC(=O)CNNC(=O)Nc1ccc(Cl)c(Cl)c1 -5.41%, Cc1ccc(NC(=O)Cn2c(/C=C/c3ccccc3)nc3ccccc32)cc1C 7.46%, COc1cccc(NS(=O)(=O)c2ccc3c(c2)C2C=CCC2C(c2ccc(C(=O)O)cc2)N3)c1 (configuration not stated) 22.8%, Cc1ccc(S(=O)(=O)c2c(C)nn(C(C)(C)C)c2OC(=O)c2ccc(Br)o2)cc1 19.6%, CCOC(=O)C1=C(C)N(c2ccc(OC)cc2)C(=O)/C1=C\c1ccc(O)c(OCC)c1 4.43%, CC(C)c1ccc(-c2nnc(N)s2)cc1 -1.69%

inhibition, active:
O=C(O)CC(C(=O)O)N1C(=O)/C(=C/c2ccc(-c3nc4ccccc4s3)o2)SC1=S (configuration not stated) 24.7%, CC(C)C(=O)N1CCC(CN=Cc2c(O)n(C3CCCCC3)c(=O)n(C3CCCCC3)c2=O)CC1 27%, N#C/C(=N\Nc1cccc(Cl)c1)C(=O)c1ccccc1 23.3%, Cc1ccc(Cn2c(SCCN3CCOCC3)nc3c2c(=O)n(C)c(=O)n3C)cc1 23.8%
